{"source": "ChEMBL document CHEMBL4513135", "about": "“CO-ADD screening of IQOG CSIS (Spain) compounds”", "note": "Several values for one entry are separate records, joined by “and”; a condition that tells them apart may be missing. Identical values can stand only once. Measured potencies and affinities stand elsewhere.", "data": [{"system": "Klebsiella pneumoniae", "settings": "Concentration 32 ug.mL-1; ASSAY_TEST Inhibition of Bacterial Growth; detection method Absorption (OD600); MEDIA CAMHB; plate type 384well; NBS; CORNING #3640; time 18 hr", "units": {"Inhibition": "%"}, "values": [{"smiles": "CC(=O)Nc1nc(Cl)c(C#N)c(-c2ccccc2)c1C#N", "Inhibition": 7.97}, {"smiles": "C#CCNC.O=C(O)C(=O)O", "Inhibition": 9.05}, {"smiles": "COC(=O)/C(=C/c1ccc(O)cc1)NC(=O)c1ccccc1", "Inhibition": -14.62}, {"smiles": "Cc1ccc(C2c3ccc4ccccc4c3Oc3nc4c(c(N)c32)CCCC4)cc1", "note": "(centres undefined)", "Inhibition": -8.56}, {"smiles": "CCOC(=O)C1=C(C)OC(N)=C(C#N)C1c1ccc(F)cc1", "note": "(centres undefined)", "Inhibition": 13.44}, {"smiles": "COc1ccc(C=C2N=C(c3ccccc3)SC2=O)cc1", "Inhibition": 19.45}, {"smiles": "OCc1cc2ccccc2[nH]1", "Inhibition": 6.48}, {"smiles": "C#CCN(C)c1nc(NCCCCC2CCN(Cc3ccccc3)CC2)c(C#N)cc1C#N", "Inhibition": 0.44}, {"smiles": "CC(C(=O)O)c1c[nH]c2ccccc12", "note": "(centres undefined)", "Inhibition": 21.1}, {"smiles": "CCOC(=O)c1c(C)nc(/N=N/c2nc(C)c(C(=O)OCC)c(-c3ccccc3)c2C#N)c(C#N)c1-c1ccccc1", "Inhibition": 0.93}, {"smiles": "C#CCNc1ncc(C#N)c(N)n1", "Inhibition": 3.55}, {"smiles": "COc1ccccc1C1C(C#N)=C(N)Oc2[nH]nc(C)c21", "note": "(centres undefined)", "Inhibition": 0.76}, {"smiles": "N#CC1=C(Cl)Oc2c(ccc3ccccc23)C1c1ccccc1[N+](=O)[O-]", "note": "(centres undefined)", "Inhibition": 5.03}, {"smiles": "COC1=C(C#N)C(c2ccccc2)C(C=O)=C(Cl)N1", "note": "(centres undefined)", "Inhibition": 16.25}, {"smiles": "CN(C)c1cccc(C(=O)c2cccc(N(C)C)c2)c1", "Inhibition": 6.77}, {"smiles": "COc1cc(C2c3c(nc4c(c3N)CCC4)Oc3ccc4ccccc4c32)ccc1O", "note": "(centres undefined)", "Inhibition": 23.66}, {"smiles": "O=C(Cc1c[nH]c2ccccc12)NNCc1ccccc1", "Inhibition": 1.88}, {"smiles": "CCOC(=O)c1c(C)nc(N)c(C#N)c1-c1cccs1", "Inhibition": -1.63}, {"smiles": "Cc1nn(-c2ccccc2)c2ncnc(NCc3ccccc3)c12", "Inhibition": 6.27}, {"smiles": "Cl.N#Cc1c(N)nc(NCCO)c(C#N)c1-c1ccccc1", "Inhibition": 7.62}, {"smiles": "CC1CN(C)c2c(C#N)c(-c3ccccc3)c(C#N)c(=N)n21", "note": "(centres undefined)", "Inhibition": 18.9}, {"smiles": "NC1(C(=O)O)CC1c1ccc2c(c1)OCO2", "note": "(centres undefined)", "Inhibition": 1.95}, {"smiles": "C#CCN(Cc1ccccc1)c1nc(N)c(C#N)c(-c2ccccc2)c1C#N", "Inhibition": -5.74}, {"smiles": "Cc1cc(Br)cc(C)c1NC=C(C#N)C#N", "Inhibition": -18.28}, {"smiles": "Cc1nn(-c2ccccc2)c2ncnc(Nc3ccccc3)c12", "Inhibition": 14.62}, {"smiles": "C#CC[n+]1ccccc1N.[Br-]", "Inhibition": -10.26}, {"smiles": "C#CCN1CCc2nc3nc(N4CCCC4)c(C#N)cc3c(N)c2C1", "Inhibition": 10.68}, {"smiles": "O=C(COc1ccc2ccccc2c1)N/N=C/c1c[nH]c2ccccc12", "Inhibition": 8.99}, {"smiles": "CC(=NNC(N)=O)c1c[nH]c2ccccc12", "Inhibition": 10.53}, {"smiles": "COc1nc2ccccc2cc1C=O", "Inhibition": -3.66}, {"smiles": "NNC(=O)c1c[nH]c2ccc(OCc3ccccc3)cc12", "Inhibition": 3.4}, {"smiles": "Cn1ccnc1C1c2c(nc3c(c2N)CCC3)Oc2ccc3ccccc3c21", "note": "(centres undefined)", "Inhibition": 7.74}, {"smiles": "C#CCN(C)c1ncc(C#N)c(N)n1", "Inhibition": 9.44}, {"smiles": "C=CCNCc1cc2cc(OCCCC3CCN(Cc4ccccc4)CC3)ccc2[nH]1.O.O=C(O)C(=O)O.O=C(O)C(=O)O", "Inhibition": -6.45}, {"smiles": "Cc1ccc(CNNC(N)=O)cc1.Cl", "Inhibition": 11.02}, {"smiles": "N#CC1(Br)C(=NBr)Oc2ccc3ccccc3c2C1c1ccccc1[N+](=O)[O-]", "note": "(centres undefined)", "Inhibition": 5.57}, {"smiles": "N#CC1=C(N)Oc2ccc3ccccc3c2C1c1cccc([N+](=O)[O-])c1", "note": "(centres undefined)", "Inhibition": 6.14}, {"smiles": "Cc1ccc2nc(Cl)c(/C=N/OCc3ccccc3)cc2c1", "Inhibition": 9.15}, {"smiles": "C#CCNc1nc(NC2CCN(Cc3ccccc3)CC2)c(C#N)cc1C#N.Cl", "Inhibition": -9.27}]}, {"system": "Candida albicans", "settings": "32 ug/mL", "values": [{"smiles": "N#CC1(Br)C(=N)Oc2ccc3ccccc3c2C1c1ccccc1", "note": "(centres undefined)", "Inhibition": "5.08% and 2.03%"}, {"smiles": "CC(=O)Nc1nc(Cl)c(C#N)c(-c2ccccc2)c1C#N", "Inhibition": "1.84%"}, {"smiles": "C#CCNC.O=C(O)C(=O)O", "Inhibition": "4.18%"}, {"smiles": "COC(=O)/C(=C/c1ccc(O)cc1)NC(=O)c1ccccc1", "Inhibition": "1.73%"}, {"smiles": "Cc1ccc(C2c3ccc4ccccc4c3Oc3nc4c(c(N)c32)CCCC4)cc1", "note": "(centres undefined)", "Inhibition": "2.81%"}, {"smiles": "CCOC(=O)C1=C(C)OC(N)=C(C#N)C1c1ccc(F)cc1", "note": "(centres undefined)", "Inhibition": "1.48%"}, {"smiles": "COc1ccc(C=C2N=C(c3ccccc3)SC2=O)cc1", "Inhibition": "0.65%"}, {"smiles": "OCc1cc2ccccc2[nH]1", "Inhibition": "2.35%"}, {"smiles": "C#CCN(C)c1nc(NCCCCC2CCN(Cc3ccccc3)CC2)c(C#N)cc1C#N", "Inhibition": "3.03%"}, {"smiles": "CC(C(=O)O)c1c[nH]c2ccccc12", "note": "(centres undefined)", "Inhibition": "31.5%"}, {"smiles": "CCOC(=O)c1c(C)nc(/N=N/c2nc(C)c(C(=O)OCC)c(-c3ccccc3)c2C#N)c(C#N)c1-c1ccccc1", "Inhibition": "-1.11%"}, {"smiles": "C#CCNc1ncc(C#N)c(N)n1", "Inhibition": "2.29%"}, {"smiles": "COc1ccccc1C1C(C#N)=C(N)Oc2[nH]nc(C)c21", "note": "(centres undefined)", "Inhibition": "2.02%"}, {"smiles": "N#CC1=C(Cl)Oc2c(ccc3ccccc23)C1c1ccccc1[N+](=O)[O-]", "note": "(centres undefined)", "Inhibition": "3.33%"}, {"smiles": "COC1=C(C#N)C(c2ccccc2)C(C=O)=C(Cl)N1", "note": "(centres undefined)", "Inhibition": "4.19%"}, {"smiles": "CN(C)c1cccc(C(=O)c2cccc(N(C)C)c2)c1", "Inhibition": "-0.28%"}, {"smiles": "COc1cc(C2c3c(nc4c(c3N)CCC4)Oc3ccc4ccccc4c32)ccc1O", "note": "(centres undefined)", "Inhibition": "-1.69%"}, {"smiles": "O=C(Cc1c[nH]c2ccccc12)NNCc1ccccc1", "Inhibition": "0.22%"}, {"smiles": "CCOC(=O)c1c(C)nc(N)c(C#N)c1-c1cccs1", "Inhibition": "2.63%"}, {"smiles": "Cc1nn(-c2ccccc2)c2ncnc(NCc3ccccc3)c12", "Inhibition": "-0.21%"}, {"smiles": "Cl.N#Cc1c(N)nc(NCCO)c(C#N)c1-c1ccccc1", "Inhibition": "1.4%"}, {"smiles": "CC1CN(C)c2c(C#N)c(-c3ccccc3)c(C#N)c(=N)n21", "note": "(centres undefined)", "Inhibition": "1.63%"}, {"smiles": "NC1(C(=O)O)CC1c1ccc2c(c1)OCO2", "note": "(centres undefined)", "Inhibition": "-1.13%"}, {"smiles": "C#CCN(Cc1ccccc1)c1nc(N)c(C#N)c(-c2ccccc2)c1C#N", "Inhibition": "2.73%"}, {"smiles": "Cc1cc(Br)cc(C)c1NC=C(C#N)C#N", "Inhibition": "1.62%"}, {"smiles": "Cc1nn(-c2ccccc2)c2ncnc(Nc3ccccc3)c12", "Inhibition": "0.48%"}, {"smiles": "C#CC[n+]1ccccc1N.[Br-]", "Inhibition": "1.82%"}, {"smiles": "C#CCN1CCc2nc3nc(N4CCCC4)c(C#N)cc3c(N)c2C1", "Inhibition": "1.92%"}, {"smiles": "O=C(COc1ccc2ccccc2c1)N/N=C/c1c[nH]c2ccccc12", "Inhibition": "0.9%"}, {"smiles": "CC(=NNC(N)=O)c1c[nH]c2ccccc12", "Inhibition": "5.46%"}, {"smiles": "COc1nc2ccccc2cc1C=O", "Inhibition": "6.13%"}, {"smiles": "NNC(=O)c1c[nH]c2ccc(OCc3ccccc3)cc12", "Inhibition": "1.23%"}, {"smiles": "Cn1ccnc1C1c2c(nc3c(c2N)CCC3)Oc2ccc3ccccc3c21", "note": "(centres undefined)", "Inhibition": "1.46%"}, {"smiles": "C#CCN(C)c1ncc(C#N)c(N)n1", "Inhibition": "5.2%"}, {"smiles": "C=CCNCc1cc2cc(OCCCC3CCN(Cc4ccccc4)CC3)ccc2[nH]1.O.O=C(O)C(=O)O.O=C(O)C(=O)O", "Inhibition": "0.53%"}, {"smiles": "Cc1ccc(CNNC(N)=O)cc1.Cl", "Inhibition": "-0.27%"}, {"smiles": "N#CC1(Br)C(=NBr)Oc2ccc3ccccc3c2C1c1ccccc1[N+](=O)[O-]", "note": "(centres undefined)", "Inhibition": "4.94%"}, {"smiles": "N#CC1=C(N)Oc2ccc3ccccc3c2C1c1cccc([N+](=O)[O-])c1", "note": "(centres undefined)", "Inhibition": "10.7%"}, {"smiles": "Cc1ccc2nc(Cl)c(/C=N/OCc3ccccc3)cc2c1", "Inhibition": "2.45%"}, {"smiles": "C#CCNc1nc(NC2CCN(Cc3ccccc3)CC2)c(C#N)cc1C#N.Cl", "Inhibition": "1.54%"}]}]}
